For the assay, the system named is PPARg DBDmut:RXRa IVT, anti-PPARg (DBD mutation: PPARg1 K132A/R137A, NR concentration 270 nM, RXRa partner concentration 90 nM). Kind of assay: PBM binding z-score (relative to random genomic background probes); higher = stronger binding; sequences stand for … in GC…GCGATTGACAGCGTAGAATGAAGG
The procedure, abridged:
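The probes on custom Agilent 4×180K protein-binding microarrays were double-stranded, with 34-nt variable regions bearing direct-repeat seeds, single-nucleotide variants, half-site ablations and random human genomic background sequences. Incubation lasted 1 h with ligand-free nuclear receptor dimers in PBS pH 7.4, 2% milk, 0.02% Triton X-100, 1 mM DTT, 0.2 mg/mL BSA and 0.4 mg/ml salmon testes DNA. Antibodies against each partner (one per run) detected bound dimers, and fluorescence scans were regression-normalized. Binding z-scores take the random background probes as reference.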
ATATGTAGGTTAGCTGTGGTCATTCAGACTAGGC: the PBM binding z-score was 2.72.
TCTCGGAGGACACGAAAGGTCAGCGCTCGACATC displayed a PBM binding z-score of -0.121.
Consider TCCTGTAGATCAAAGGTTAAGAAAGCCGAAGCCT, for which the PBM binding z-score is -0.37.
TCTAGTTGGTCGAAGGTCACACACTCGAAATGCG yielded a PBM binding z-score of 1.01.
The sequence TCATATAGGTAAAGGTGAAAGTCGAACGATATGA showed a PBM binding z-score of 1.81.
TAGCCTAGGTCATTCATGGGCCAGTATAGAAAGC had a PBM binding z-score of 0.271.
On to AGAATGAGCTTATACGTAGATCAGGGAAGAAAGT, for which the PBM binding z-score stood at 0.558.
Consider GCGACTGGGGCAAAGCAGGTTACCATAAGGTTGG, for which the PBM binding z-score was -0.534.
On to ACTAGTTTGTCAGCTGAGGTCACACACAATTCGG, for which the PBM binding z-score came to 0.92.
To ATACCAAGGTGTTCGTGAGGTCGTTGATACTAAC belongs 0.822; to CCAGACAGGTGAAAGGTAAGTCAGTCTGGTACGC, -0.386; to AGAATGAGGTTATACGTATATCAGGGAAGAAAGT, 1.21.
The sequence GCTATTAGTTGAAAGGGCTACCGAATGATTCTCG came in with a PBM binding z-score of -0.304.
As to CCTACTGGGCCAAAGGTCATTGTTTCCAATGCTC, the PBM binding z-score amounted to 2.88.
Consider GCTAGCAGGCCATTTGGGTCTCTCAATGACGGGC, for which the PBM binding z-score is -0.858.
The figure for TCGAGTAGGTTAGTTGGGGCATTCAGCCAACATA is -0.651; for AATACAGGGCCACTAGGCCAGAGTAGGTACGAAT it is 0.705.
Sequence ATACGTAGGTTAGCTGGGGTCATTCAGACTAGGC displayed a PBM binding z-score of 0.0785.
Regarding GCTAGTTGGCCAGTAAAAGGTCACACACCGGTCG, the PBM binding z-score was -0.104.
As to TGTCAAAGTTCAGAGGTAACGTAAGTATCCACAC, the PBM binding z-score is 0.775.
ATCTCTAGGTCAGACTCAGTTCAGTGAAGAACGC returned a PBM binding z-score of 1.01.
TCACATAGGTAAAAGGTGAAAGTCGGTGTGGTAA: the PBM binding z-score turned out to be 0.93.
TCTTGTAGATGAATAGAGGTTAAGAAAGTGCGCT had a PBM binding z-score of 0.58.
In the case of AGAATTAGGTTACCAAAGATCAGGGAAACGCTTG, the PBM binding z-score amounted to 1.54.
The sequence ATCTCTAAGTAAAGTTCAGTGAAAGATCGATAGA returned a PBM binding z-score of 1.26.
Sequence AATAGAGGGTCACTAGGCCAGAGTAGGTACGAAT yielded a PBM binding z-score of 0.782.
AGAACGAGGGCACGCTGATTTGATAGCAGAGTAG: the PBM binding z-score came to 0.567.
On to GGAACGAGGGCAAGTTGATGGCAGAGTTTGATGG, for which the PBM binding z-score was -0.155.
The figure for CCTAGTTGGTCAATGTCACACACGCTATAGGTAC is 1.25; for TCATTTAGGTAATACAGGTGAAAGTCGGCATCTA it is 1.53; for CCTTACGGGTTACTGACAGGTTATAGCATTTGGA it is -0.172.
The figure for ACTATTCGTTGACTTAGGGCAACCGATACGACGC is 1.11; for ACCTCTAGGTAAGACTCAGTTCAGTGAAGAACGC it is -0.124.
Take CGTCCAAGGTCAATGCTAGGTCAGTGAAAGCATT: the PBM binding z-score is 0.477.
The sequence ACTATTAGTTGAGACGAGGGCAACCGCTAGGTTG registered a PBM binding z-score of 0.243.
On to TCTTGTAGATCAAAAGAGGTTAAGAAAGTGCGCT, for which the PBM binding z-score amounted to 0.0222.
In the case of CGAACGAGGGCATGAGTTGAGAGCAAATGCCGAT, the PBM binding z-score was -0.212.
GCTATTAGTTGAAAGGGCAACCAAATGATTCTCG displayed a PBM binding z-score of 0.444.
The figure for CAAACTAGGTCAAAGGTCAAAGGCGAGCCAACCA is 4.87; for GCTTGTAGATCAACGTTAAGAAAGACTAAGCTAA it is 0.342.

The record behind these values is the supplement of paper PMC6555819.
